Not all results are given here.
DUX4_inh = blocks DUX4-driven transcriptional activation | AID 1224904 | activity change, negative = inhibition, % (no concentration beside the values) | 293T-iDUX4 ZSCAN4-Gaussia luciferase reporter, 24 h; active compounds read low | 37,000 compounds, 0.8% hits;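 active = mean inhibition of at least 10% in the main channel, exceeding the control channel by a set limit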;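 also: 0% = median of neutral control wells and -100% = median of positive control wells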
* = called active by the depositor.

SMILES DUX4_inh
CCCN1[C@H](C(=O)Nc2nccs2)[C@@H](CO)[C@@H]2Cn3c(ccc(-c4ccccc4OC)c3=O)[C@@H]21 -1
O=C(C1CCOCC1)N1CC[C@@H]2[C@H]1c1cc(Br)ccc1N[C@@H]2CO 2
COc1ccccc1CNC(=O)C[C@H]1C[C@@H]2c3cc(NC(=O)NC4CCCC4)ccc3O[C@@H]2[C@H](CO)O1 1
OC[C@@H]1[C@H](c2ccc(C#Cc3ccccc3)cc2)[C@@H]2CN(CC3CCOCC3)CCCCN12 8
CS(=O)(=O)N1[C@H](C#N)[C@@H](c2ccc(/C=C/c3ccccc3)cc2)[C@H]1CO 4
COc1ccc2c3c(n(C)c2c1)[C@@H](CO)N(C)CC31CN(C(=O)Nc2cccc(F)c2)C1 10
O=C(c1ccc(F)cc1)N1CC[C@@H]2[C@H](CO)Nc3ccc(C#CC4CC4)cc3[C@@H]21 0
Cc1cccc(S(=O)(=O)N2CCCCN3[C@H](CO)[C@@H](c4ccc(C#C[C@@H](C)O)cc4)[C@H]3C2)c1 12
C/C=C/c1ccc([C@H]2[C@@H](CO)N(CC3CC3)C23CN(S(C)(=O)=O)C3)cc1 7
